Experimental data from article PMC4336329 (PLoS ONE, 2015).
Hit rate of the full screen: of about 310,000 compounds, about 14,000 (4.5%) showed an effect of 50% or more. The effect is printed as a negative number. The entries come from a sample that favours strong results as a whole.

What follows are compounds tested against human ether-à-go-go-related gene (hERG) potassium channel (human, UniProt Q12809) (assay: primary screen, population patch clamp on CHO cells stably expressing hERG; higher = less effect of the substance).
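Also: peak tail current of the secondary pulse compared with the same well before compound.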

Sequence of human ether-à-go-go-related gene (hERG) potassium channel (Q12809 whole entry, looked up): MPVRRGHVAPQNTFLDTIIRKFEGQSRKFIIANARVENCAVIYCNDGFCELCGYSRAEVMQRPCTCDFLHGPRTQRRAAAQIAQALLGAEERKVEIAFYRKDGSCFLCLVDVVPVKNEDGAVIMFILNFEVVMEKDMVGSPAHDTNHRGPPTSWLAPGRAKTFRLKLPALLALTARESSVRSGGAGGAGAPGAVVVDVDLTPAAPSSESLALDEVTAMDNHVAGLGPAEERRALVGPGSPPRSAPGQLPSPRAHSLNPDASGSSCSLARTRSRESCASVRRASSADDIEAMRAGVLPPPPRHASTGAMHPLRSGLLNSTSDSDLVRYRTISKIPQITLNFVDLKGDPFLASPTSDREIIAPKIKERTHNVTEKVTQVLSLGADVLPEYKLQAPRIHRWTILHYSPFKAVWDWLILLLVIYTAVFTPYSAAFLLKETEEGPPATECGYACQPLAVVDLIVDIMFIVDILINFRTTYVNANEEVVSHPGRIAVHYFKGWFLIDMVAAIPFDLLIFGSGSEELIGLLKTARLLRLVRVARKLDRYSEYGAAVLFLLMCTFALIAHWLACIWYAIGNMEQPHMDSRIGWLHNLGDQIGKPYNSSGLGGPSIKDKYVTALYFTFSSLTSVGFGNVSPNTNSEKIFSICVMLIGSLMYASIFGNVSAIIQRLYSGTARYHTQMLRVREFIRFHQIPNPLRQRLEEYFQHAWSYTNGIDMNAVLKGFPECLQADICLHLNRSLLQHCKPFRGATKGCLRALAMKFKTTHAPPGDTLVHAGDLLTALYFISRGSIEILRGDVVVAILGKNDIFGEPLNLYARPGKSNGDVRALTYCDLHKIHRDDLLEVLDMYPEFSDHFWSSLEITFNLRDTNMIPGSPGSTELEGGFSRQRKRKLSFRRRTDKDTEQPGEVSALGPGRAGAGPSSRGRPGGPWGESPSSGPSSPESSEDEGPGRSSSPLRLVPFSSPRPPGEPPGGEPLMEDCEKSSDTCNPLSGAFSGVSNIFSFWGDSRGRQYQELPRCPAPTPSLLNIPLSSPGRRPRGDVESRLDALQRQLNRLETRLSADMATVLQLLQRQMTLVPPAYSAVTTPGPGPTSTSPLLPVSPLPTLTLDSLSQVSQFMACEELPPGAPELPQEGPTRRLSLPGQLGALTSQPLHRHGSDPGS

Row | Compound | hERG current change (%, negative = inhibition) at 10uM
1 | CCOC(=O)N1CCc2c(sc(NC(=O)CN3CCN(C)CC3)c2C(=O)Nc2ccccc2)C1 | -77.2%
2 | COCCN(Cc1cccs1)S(=O)(=O)c1ccc(-c2ccc(=O)[nH]n2)s1 | -46.8%
3 | CCOC(=O)C1CCCN(CCC(=O)Nc2cc(C)ccc2C)C1.Cl (centres unmarked) | -67.2%
4 | Cc1ccc2occ(C(c3nnnn3C3CCCC3)N3CCN(C(=O)c4ccco4)CC3)c(=O)c2c1 (centres unmarked) | -45.7%
5 | Cc1ccc2c(CC(=O)OC(C)C(=O)Nc3ncc(Cl)cc3Cl)coc2c1 (centres unmarked) | -28.2%
6 | CCCCn1c(SCC(=O)N2CCC(C)CC2)nc2cc(S(N)(=O)=O)ccc21 | -30.2%
7 | CCN1CCN(CCCN(Cc2ccco2)C(=S)Nc2ccc(Cl)c(C)c2)CC1 | -74.8%
8 | COc1cc(OC)c(CN2CCN(c3ccc(F)cc3)CC2)cc1Br | -70.3%
9 | Clc1ccccc1-c1ccc(/C=N/n2cnnc2)o1 | -24.1%
10 | CCOC(=O)N1CCC(=NNc2ccc(S(=O)(=O)N3CCOCC3)cc2[N+](=O)[O-])CC1 | -61.3%
11 | COc1cc(C(=O)N/N=C/c2ccc(OC(=O)c3ccccc3Cl)c(OC)c2)ccc1O | 13.4%
12 | Cc1ccc(C)c(CN2CCC(CNC(=O)Nc3ccc(Br)cc3F)CC2)c1 | -73.4%
13 | CC(/C=C/c1ccccc1)=N\NC(=O)c1ccc2c(c1)OCCO2 | 3.3%
14 | Nc1nccnc1C(=O)OCC(=O)Nc1ccc2[nH]c(=O)[nH]c2c1 | 17%
15 | O=C(c1ccccc1)N1CCN(CCc2ccccn2)CC1 | 8.41%
16 | O=C(NCC1CCCO1)c1ccc2c(=O)n(Cc3ccc(Cl)cc3)c(=S)[nH]c2c1 (centres unmarked) | 6.02%
17 | Cl.N=c1n(CCO)c2ccccc2n1Cc1ccc(Cl)cc1 | -40.1%
18 | COc1ccc(-c2csc(N(CCCN(C)C)C(=O)c3ccccc3C)n2)cc1.Cl | -75.1%
19 | O=C(CN1CCN(c2ccccc2)CC1)Nc1nccs1 | 5.11%
20 | CC1CCN(CC(=O)Nc2ccccc2Sc2ccccc2)CC1 | -5.71%
21 | Cc1ccc2[nH]c3c(=O)n(CCN4CCNCC4)cnc3c2c1 | 7.36%
22 | COc1ccc(OCC(=O)O/N=C(\N)c2ccc(OC)c(OC)c2)cc1 | 7.84%
23 | CCc1nnc(NC(=O)CN2CCN(Cc3ccc(F)cc3)CC2)s1 | -13.6%

Row | Compound | hERG current change (%, negative = inhibition) at 10uM
24 | Cc1ccc(C)c(OCCC(=O)OCC(=O)NC(=O)NCc2ccccc2)c1 | 4.16%
25 | CCCCc1c(O)nc(SCCN(C)C)n(-c2ccccc2)c1=O | 10.1%
26 | CCCCCCCC1c2c(c(C)c(C)oc2=O)Oc2c(C)c(C)oc(=O)c21 | 11.9%
27 | O=C(CCNS(=O)(=O)c1ccccc1)NNC(=O)COc1ccc(Cl)cc1 | 2.29%
28 | CCOC(=O)N1CCN(Cc2cn[nH]c2-c2cccc3ccccc23)CC1 | -4.57%
29 | CCN1CCCC1CNCc1ccc(OCc2ccc(Cl)nc2)c(OC)c1.Cl (centres unmarked) | -39.1%
30 | CC(C)=CCN1CCN(CC#Cc2ccccc2)CC1CCO (centres unmarked) | -13%
31 | Cn1c(SCC(=O)Nc2ncc(C(F)(F)F)cc2Cl)nnc1-c1ccc(Cl)cc1 | -30.8%
32 | O=C(CCc1ccc(S(=O)(=O)N2CCCCC2)cc1)c1nnc(-c2ccccc2)o1 | -12.7%
33 | CSc1ccccc1NC(=O)CSCc1ccc(C)cc1 | -7.79%
34 | O=[N+]([O-])c1cccc(NC(=S)NCc2ccncc2)c1 | 0.695%
35 | CN(C)CCCN(C(=O)c1ccc2c(c1)OCCO2)c1nc2ccc(Cl)cc2s1.Cl | -39.9%
36 | Cc1sc2nc(SCC(=O)Nc3c(C)n(C)n(-c4ccccc4)c3=O)n(C)c(=O)c2c1C | 9.4%
37 | O=C(NC1CC2CCCC(C1)N2Cc1ccccc1)c1cccc(Cl)c1 (centres unmarked) | -57.9%
38 | CC(C)(C)[C@H]1CCC(=O)N([C@H](CSc2ccc(Br)cc2)Cc2ccccc2)CC1 | 4.84%
39 | COc1cccc(C2C3(C#N)C(N)=NC(OC)(OC)C23C#N)c1 (centres unmarked) | 9.01%
40 | COc1ccc(C2/C(=C(/O)c3ccc(C)cc3)C(=O)C(=O)N2C)cc1 (centres unmarked) | -2.36%
41 | CCOc1ncccc1C(=O)Nc1cc(S(=O)(=O)N2CCCCC2)ccc1OC | -8.23%
42 | CCCN1CCC(=O)N([C@H](CSc2ccc(OC)cc2)CC(C)C)CC1 | -70.8%
43 | O=C(Nc1ccc(C(=O)NCCCN2CCN(c3ccccc3)CC2)cc1)C1=CSCCO1 | -38.2%
44 | O=c1c(-c2ccccc2)[n+]([O-])c2ccccc2n1O | -9.6%
45 | CC(=O)NC(Cc1cccc(F)c1)C(=O)NC1CCN(C(=O)c2ccc(C)cc2)CC1 (centres unmarked) | 33%
46 | CCN(CC(=O)Nc1ccccc1C(F)(F)F)C(=O)/C=C/c1ccc(Cl)c([N+](=O)[O-])c1 | 10.1%

Row | Compound | hERG current change (%, negative = inhibition) at 10uM
47 | Cc1cc(C)nc(/N=C(\N)N(Cc2ccccc2)Cc2ccccc2)n1 | -70.6%
48 | COc1cccc(NC(=O)COc2ccc(C(=O)N3CCN(C)CC3)cc2)c1 | 15.8%
49 | Cc1cccc(N2CCN(CCc3ccccc3)CC2)c1C | -75.1%
50 | CCOc1cc2c(cc1OCC)-n1cccc1C(c1cccc([N+](=O)[O-])c1)NC2.Cl (centres unmarked) | -59.9%
51 | COC(=O)c1ccccc1S(=O)(=O)N1CCC(C(=O)OCc2cccc(OC)c2OC)CC1 | -13.5%
52 | COc1ccc(C/C(O)=C(\C#N)c2nc3ccccc3s2)cc1 | 11.6%
53 | Cl.O=C(CN1CCC(NC(=O)c2ccccc2Cl)CC1)NCc1ccco1 | -2.98%
54 | OC1(c2ccccc2F)CCN(Cc2nnnn2CCc2ccccc2)CC1 | 30.9%
55 | COCCn1c(=S)[nH]c2ccccc21 | 28.7%
56 | Cc1ccc2c(CN3CCN(CCO)CC3)cc(=O)oc2c1C | -15.5%
57 | CCC(C)(C)n1nnnc1C(C(C)C)N(Cc1cccnc1)Cc1ccco1 (centres unmarked) | -2.92%
58 | CCOCCCn1c(SCC(=O)Nc2ccc(OC)cc2)nc2ccccc2c1=O | -11%
59 | CC(=O)c1cc(CN2CCN(CCc3ccccc3)C(CCO)C2)cs1 (centres unmarked) | -54.4%
60 | Cn1c(SCC#N)nnc1-c1ccc2c(c1)OCO2 | 16.9%
61 | CCOc1ccc(CNS(=O)(=O)c2c(C)nc3scc(C)n3c2=O)cc1OC | 8.99%
62 | COc1ccc(Cl)cc1N(CC(=O)NCC(C)C)S(=O)(=O)c1ccc(C)c([N+](=O)[O-])c1 | 8.34%
63 | CCOC(=O)Cn1c2c(c(=N)c3ccccc31)CCC2.Cl | 4.06%
64 | O=c1ccc(-c2ccc(S(=O)(=O)NCC3CCN(Cc4ccccc4F)CC3)s2)n[nH]1 | -32.6%
65 | Cc1ccc2nc(NCc3ccccc3)c(C=NCc3cccnc3)c(=O)n2c1 | 3.39%
66 | Cc1ccc(C(=O)Nc2ccc3c(c2)CCC3)cc1 | 14.7%
67 | Cc1ccc2[nH]c(=O)c(CN(CCCN(C)C)C(=S)NCCc3ccccc3)cc2c1 | -42%
68 | COc1cc(C)c(Cl)cc1S(=O)(=O)NCCN1CCOCC1 | 15.9%
69 | O=C(c1ccc(-c2ccc([N+](=O)[O-])cc2)o1)N1CCCC(C(F)(F)F)C1 (centres unmarked) | -17%

Row | Compound | hERG current change (%, negative = inhibition) at 10uM
70 | CCOC(=O)/C(=N\Nc1ncnc2ccccc12)c1ccc(OC)cc1 | 15%
71 | CCOc1ccc(Nc2ccc([N+](=O)[O-])c3nonc23)cc1 | -53.9%
72 | O=C(O)c1ccc(NC(=S)NC(=O)C(c2ccccc2)c2ccccc2)cc1 | -6.52%
73 | CC(C)Oc1ccccc1/C=N/NC(=O)C1CC1 | 7.57%
74 | CC(C)CC(=O)CN1C(=O)C2(OCCO2)c2ccccc21 | 13.2%
75 | COc1ccc(CCC(C)Nc2ccc(F)c(F)c2)cc1 (centres unmarked) | 5.47%
76 | CC12CN3CC(C)(CN(C1)C31CCOCC1)C2=O | 11.4%
77 | Cc1cc(NC(=O)COC(=O)c2cc(S(=O)(=O)N(C)c3ccccc3)ccc2Cl)no1 | 0.766%
78 | CCCN(CC(=O)Nc1ccccc1OC)C(=O)c1cc(-c2cccs2)nn1-c1ccccc1 | -9.02%
79 | CC(=O)Nc1ccc(S(=O)(=O)NC2=C(N3CCN(C)CC3)C(=O)c3ccccc3C2=O)cc1 | -0.763%
80 | CCNC(=O)N1CCC(c2nc3ccccc3s2)CC1 | 10.3%
81 | O=C1COc2ccc3ccccc3c21 | -4.35%
82 | COC(=O)[C@@]12CCCN1[C@H](c1ccc(-c3ccccc3)cc1)[C@H]1C(=O)N(C)C(=O)[C@H]12.O=C(O)C(F)(F)F | -14.2%
83 | Cl.OCCNCc1cccc(OCc2ccccc2Cl)c1 | -17.6%
84 | CC(C)OCC(O)CN1CCNCC1.Cl (centres unmarked) | 11.6%
85 | Cn1cc(CN2CCC(C(=O)N3CCCCC3)CC2)c(-c2ccccc2F)n1 | 4.1%
86 | Cc1cc(C)n2nc(SCCOc3ccccc3)nc2n1 | -38.7%
87 | O=C(c1ccccc1)c1ccc(-n2ccnc2)c([N+](=O)[O-])c1 | -25.8%
88 | COc1ccc(C(OCC(O)CN(C)C2CCCCC2)c2ccc(OC)cc2)cc1 (centres unmarked) | -69.8%
89 | CCOc1ccc(NC(=O)Nc2ccc3c(c2)nc(C)n3C)cc1 | 1.49%
